Data from PubChem BioAssay (NCATS).
Calls of active or inactive are those of the source. The call rests on the fitted dose curve; in most records, active means well fitted curve in the direction sought with a large enough effect; inconclusive means small, poorly fitted or top-dose-only effect, or effect the other way, or another doubt; inactive means no such curve, though single readings can be large or run the other way.

Experiment: Inducers of the Endoplasmic Reticulum Stress Response (ERSR) in human glioma: Validation (AID 504836)
Conditions: human glioma cells, ER stress response reporter; series mostly up to 38.3 µM
How it was run: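 Stably transfected U87-MG glioma cells carrying a GRP78-based luciferase sensor; 16 h compound incubation. Luminescence end-point read 10 min after Bright-Glo addition at room temperature.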

Q: For `CC(C)(Oc1ccc(CCNC(=O)c2ccc(Cl)cc2)cc1)C(=O)O`, which outcome is on record?
A: inactive

Q: For `Nc1c2c(nc3ccccc13)CCCC2O` (stereo not given), which outcome is on record?
A: inactive

Q: For `Fc1ccc(C(c2ccc(F)cc2)N2CCN(C/C=C/c3ccccc3)CC2)cc1`, which outcome is on record?
A: inactive

Q: With `CCCOc1ccccc1-c1nc2n[nH]nc2c(=O)[nH]1` as the compound, how does the outcome read?
A: inactive

Q: With `CCN(CC)CCCN(c1ccccc1)C1Cc2ccccc2C1` as the compound, how does the outcome read?
A: inactive

Q: For `Cc1ccc(/C(=C\CN2CCCC2)c2ccccn2)cc1`, which outcome is on record?
A: inactive

Q: With `Cc1nc2sccn2c(=O)c1CCN1CCC(=C(c2ccc(F)cc2)c2ccc(F)cc2)CC1` as the compound, how does the outcome read?
A: inactive

Q: Which outcome does the source give for `O=C(c1ccc(F)cc1)C1CCN(CCn2c(=O)[nH]c3ccccc3c2=O)CC1` here?
A: inactive

Q: For `CN(C)CC[C@@H](c1ccc(Cl)cc1)c1ccccn1`, which outcome is on record?
A: inactive

Q: For `CN(C)C/C=C(/c1ccc(Br)cc1)c1cccnc1`, which outcome is on record?
A: inactive

Q: For `CCNC(=O)N1CCN(CCCC(c2ccc(F)cc2)c2ccc(F)cc2)CC1`, which outcome is on record?
A: inactive

Q: Which outcome does the source give for `CC1=C(CC(=O)O)c2cc(F)ccc2/C1=C\c1ccc(S(C)=O)cc1` (stereo not given) here?
A: inactive

Q: Which outcome does the source give for `CN(C)CCOC(c1ccccc1)c1ccccc1` here?
A: inactive

Q: Which outcome does the source give for `CCN(CC)CCCC(C)Nc1c2ccc(Cl)cc2nc2ccc(OC)cc12` (stereo not given) here?
A: inactive

Q: With `CCCCNc1ccc(C(=O)OCCN(C)C)cc1` as the compound, how does the outcome read?
A: inactive

Q: With `CCCCNc1c(C(=O)OCC)c(C)nc2c1cnn2CC` as the compound, how does the outcome read?
A: inactive

Q: With `CCCCCN(CCCCC)C(=O)C(CCC(=O)O)NC(=O)c1ccc(Cl)c(Cl)c1` (stereo not given) as the compound, how does the outcome read?
A: inactive

Q: With `COc1ccc(CN(CCN(C)C)c2ccccn2)cc1` as the compound, how does the outcome read?
A: inactive

Q: With `CCCN(CCC)C(=O)C(CCC(=O)O)NC(=O)c1ccccc1` (stereo not given) as the compound, how does the outcome read?
A: inactive

Q: For `CSc1ccc2c(c1)C(N1CCN(C)CC1)Cc1ccccc1S2` (stereo not given), which outcome is on record?
A: inactive
